The results in this text go back to PubChem BioAssay (EPA / NIEHS).

Records with an inconclusive call do not appear. Calls of active or inactive are those of the source. Rule for the calls, unless noted: active = hit-call score of the fitted dose curve at least 0.9, where 1 is the maximum; inactive = score below 0.9.

In one assay the test system is SERPINA7 (gene 6906). Description: CCTE_GLTED_hTBG: CCTE's human Thyroxine-binding Globulin (TBG) Inhibition Assay, Great Lakes Toxicology and Ecology Division (GLTED) Lab (AID 2284343; active = hit-call score of the fitted dose curve at least 0.9, where 1 is the maximum;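 note: active chemicals lower fluorescence versus DMSO baseline by displacing probe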). The procedure, abridged: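 Human TBG incubated 2 h with test chemical; displacement of ANSA probe read by fluorescence, 380 nm excitation/475 nm emission. Loss of signal relative to DMSO.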

The nature of assay [1]: CCTE_Mundy_HCI_iCellGluta_NOG_NeuronCount: CCTE's Neurite Outgrowth Assay in iCellGluta cells for Neuron Count, Mundy Lab (AID 2284340; active = hit-call score of the fitted dose curve at least 0.9, where 1 is the maximum;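 note: cells fixed about 48 h after compound addition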). The procedure, abridged:
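Neuron count read by automated high-content imaging of Hoechst 33342 and betaIII-tubulin/Alexa Fluor-488 labelling in human iPSC glutamatergic neurons. Activity fitted relative to DMSO.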

A short description of assay [2]: CCTE_Mundy_HCI_iCellGluta_NOG_NeuriteCount: CCTE's Neurite Outgrowth Assay in iCellGluta cells for Neurite Count, Mundy Lab (AID 2284342; active = hit-call score of the fitted dose curve at least 0.9, where 1 is the maximum;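 note: chemical exposure about 48 hours starting 2 hours after plating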).
Assay [3] can be described thus: CCTE_Padilla_ZF_Score.General: CCTE's 144 Hour Post-fertilization zebrafish Assay Score for General Malformation, Padilla Lab (AID 2284411). The essentials: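 Wild-type zebrafish embryos were plated singly at 6-8 hpf in 10% Hanks' and exposed in sealed wells at 26C until rinsed on 5 dpf. At 6 dpf two blinded assessors scored mortality, hatching and malformations by stereomicroscopy; gain-of-signal versus DMSO.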

Assay [4] in a line: CCTE_Padilla_ZF_Score.Craniofacial: CCTE's 144 Hour Post-fertilization zebrafish Assay Score for Craniofacial Malformation, Padilla Lab (AID 2284405). The procedure, abridged: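 Wild-type zebrafish embryos (with chorions), one per well in 10% Hanks', were dosed at 6–8 hpf in sealed plates and kept at 26C. They were rinsed at 5 dpf. At 6 dpf two blinded assessors scored craniofacial malformations by brightfield stereomicroscopy.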

A short description of assay [5]: CCTE_Padilla_ZF_Score.Edema: CCTE's 144 Hour Post-fertilization zebrafish Assay Score for Edema Malformation, Padilla Lab (AID 2284406). The procedure, abridged: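 Wild-type zebrafish embryos, one per well in Hanks' solution, dosed at 6-8 hpf, sealed and reared at 26C on a 14:10 h cycle; rinsed on 5 dpf. At 6 dpf, blinded assessors scored edema by stereomicroscopy.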

Assay [6] in a line: CCTE_Padilla_ZF_Score.Spine: CCTE's 144 Hour Post-fertilization zebrafish Assay Score for Spine Malformation, Padilla Lab (AID 2284407). The essentials:
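Wild-type zebrafish embryos, one per well in Hanks' solution, dosed at 6–8 hpf in sealed plates at 26C, 14:10 h light:dark; rinsed at 5 dpf. Two blinded assessors scored spinal defects by stereomicroscopy at 6 dpf; fitted versus DMSO.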

The nature of assay [7]: CCTE_Padilla_ZF_Score.Swim_bladder: CCTE's 144 Hour Post-fertilization zebrafish Assay Score for Swim Bladder Malformation, Padilla Lab (AID 2284408). The procedure, abridged: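 Wild-type zebrafish embryos, one per well in 10% Hanks', dosed at 6–8 hpf, sealed, reared at 26C and rinsed at 5 dpf. Blinded assessors scored uninflated swim bladder by stereomicroscopy at 6 dpf, relative to DMSO.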

A short description of assay [8]: CCTE_Padilla_ZF_Score.Position: CCTE's 144 Hour Post-fertilization zebrafish Assay Score for Position, Padilla Lab (AID 2284409). The procedure, abridged: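 Wild-type zebrafish embryos (with chorions) exposed singly from 6–8 hpf in sealed wells of Hanks' solution at 26C, rinsed at 5 dpf. At 6 dpf, blinded assessors scored abnormal water-column position by brightfield stereomicroscopy, relative to DMSO.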

The nature of assay [9]: CCTE_Padilla_ZF_Score.Living: CCTE's 144 Hour Post-fertilization zebrafish Assay Score for Viability, Padilla Lab (AID 2284410).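 Note: larval death at 6 dpf judged by absent heartbeat or coagulation.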 The procedure, abridged:
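Wild-type zebrafish embryos were exposed singly from 6–8 hpf in sealed wells of Hanks' solution at 26C, then rinsed at 5 dpf. At 6 dpf, blinded assessors scored mortality (no heartbeat or coagulation) by stereomicroscopy, fitted against DMSO.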

A short description of assay [10]: CCTE_Padilla_ZF_Score.Tail: CCTE's 144 Hour Post-fertilization zebrafish Assay Score for Tail Malformation, Padilla Lab (AID 2284414). The essentials: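 Wild-type zebrafish embryos, one per well in 200 uL 10% Hanks', dosed at 6-8 hpf, sealed, and kept at 26 C on a 14:10 h light cycle. Chemical was rinsed out at 5 dpf. Blinded brightfield scoring of tail defects followed at 6 dpf.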

Assay [11] can be described thus: CCTE_Padilla_ZF_Score.Blood_pooling: CCTE's 144 Hour Post-fertilization zebrafish Assay Score for Blood Pooling, Padilla Lab (AID 2284415). The essentials:
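Wild-type outbred zebrafish embryos, one per well in 10% Hanks', exposed from 6–8 hpf in sealed plates at 26C on 14:10 h light:dark, rinsed at 5 dpf. Blinded stereomicroscope scoring of blood pooling at 6 dpf; gain-of-signal versus DMSO.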

The nature of assay [12]: CCTE_Padilla_ZF_Score.Any: CCTE's 144 Hour Post-fertilization zebrafish Assay Score for Any Mortality or Malformation, Padilla Lab (AID 2284416). The essentials: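 Wild-type zebrafish embryos with chorions, one per well in 10% Hanks' from 6–8 hpf, dosed in sealed plates at 26 C, 14:10 h light:dark; rinsed at 5 dpf; blinded scoring at 6 dpf for death or malformation, versus DMSO.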

For orientation: AC50 means the concentration at which the activity in the assay is half-maximal.

As to `CCCCCCCC/C=C\CCCCCCCC(=O)O`, in the assay on SERPINA7 (gene 6906), the AC50 was 8.56 µM (active).
On to `CN(C)c1ccc(N=Nc2ccccc2C(=O)O)cc1`, for which the AC50 in the assay with SERPINA7 (gene 6906) is 25.6 µM (active).
Turning to `N[C@H]1C(O)O[C@H](CO)[C@H](O)[C@@H]1O` (some centres not stated), the outcome in assay [1] and in assay [2] was inactive.
Take `C#CC1(O)CC[C@H]2[C@@H]3CCC4=CCCC[C@@H]4[C@H]3CC[C@@]21C` (some centres not stated): the AC50 in assay [3] was 2.31 µM (active).
For the molecule `CCCCC(CC)COC(=O)c1ccccc1O` (configuration not stated), the result in [3] was inactive.
Regarding `CCOC(=O)Cc1cccc2ccccc12`, the half-maximal activity concentration (AC50) in the assay on SERPINA7 (gene 6906) is 13.4 µM (active).
With `CC=CC(F)(F)C(F)(F)C(F)(F)F`, the molecule was classed as inactive in assay [4], in assay [5], in [6], in assay [7], in assay [8] and in assay [9]. The molecule was called inactive in assay [3], in assay [10], in assay [11] and in assay [12].
As to `CCCCCCCCCCCCCOP(=O)(O)O`, in the assay on SERPINA7 (gene 6906), the AC50 is 2.24 µM (active).
`c1ccc2c(c1)ccc1cc3c(ccc4ccccc43)cc12`: in assay [3], the outcome was inactive.
In the case of `S=C(NC1CCCCC1)NC1CCCCC1`, the AC50 in [3] is 25.5 µM (active).
Regarding `O=c1cc(-c2ccccc2)oc2ccccc12`, in the assay with SERPINA7 (gene 6906), the AC50 is 18.5 µM (active).
For `O=Nc1ccc(O)cc1`, the outcome in assay [3] was inactive.
In the case of `FC(F)=C(F)OC(F)(F)C(F)(F)C(F)(F)F`, the molecule was classed as inactive in assay [4], in assay [5], in assay [6], in assay [7], in [8] and in assay [9]. The outcome in assay [3], in assay [10], in assay [11] and in [12] was inactive.
In the case of `CCCCCCCCCCCCCCCC[N+](C)(C)CC`, the molecule was classed as inactive in assay [3].
On the same count and under the same terms, then `C=CCOCC(O)CCl` (configuration not stated), with “inactive”.
Turning to `Cc1ccc(C(C)c2ccc(C)c(C)c2)cc1C`, the AC50 in the assay with SERPINA7 (gene 6906) is 1.8 µM (active).
Regarding `CCOC(F)(F)C(F)(F)C(F)(F)C(F)(F)F`, the molecule was called inactive in assay [4], in [5], in assay [6], in assay [7], in [8] and in assay [9]. In addition, the outcome in assay [3], in assay [10], in assay [11] and in assay [12] was inactive.
Consider `O=C(C=Cc1ccccc1)OCc1ccccc1`, for which, in the assay on SERPINA7 (gene 6906), the AC50 was 25.7 µM (active).
Turning to `Oc1ccc(Cl)cc1Cc1cc(Cl)ccc1O`, the AC50 with SERPINA7 (gene 6906) was 0.072 µM (active).
Take `CCCCCCCCCCc1ccccc1`: in [3], the outcome was inactive.
Regarding `Nc1ncn([C@@H]2O[C@H](CO)[C@@H](O)[C@H]2O)c(=O)n1`, the call in assay [1] and in [2] was inactive.
Take `CC1=NN(c2cc(S(=O)(=O)O)ccc2Cl)C(=O)C1N=Nc1ccccc1` (configuration not stated): the call with SERPINA7 (gene 6906) was inactive.
For the molecule `CCCCCCCCc1ccc(Nc2ccc(CCCCCCCC)cc2)cc1`, the result in assay [3] was inactive.
In the case of `CC1(C)S[C@@H]2[C@H](NC(=O)COc3ccccc3)C(=O)N2[C@H]1C(=O)O`, in assay [2], the result was inactive.
In the case of `CCCCC(CC)CCC(CC(C)C)OS(=O)(=O)O` (configuration not stated), the AC50 in the assay on SERPINA7 (gene 6906) was 11.1 µM (active).
As to `CCCCC/C=C\C/C=C\CCCCCCCC(=O)OC`, the call in assay [3] was inactive.
As for `COCc1c(C(C)C)nc(C(C)C)c(/C=C/[C@@H](O)C[C@@H](O)CC(=O)O)c1-c1ccc(F)cc1`, in assay [3], the outcome was inactive.
Regarding `CC(C)(C)c1ccc(OC(=O)c2ccccc2O)cc1`, the AC50 with SERPINA7 (gene 6906) was 1.69 µM (active).
